A selection: hits, their analogues and other compounds. The true share with any hit is near 1.2%.
RGS4-Gao reg: modulators of RGS4 binding to Galphao, primary screen, biochemical, multiplexed bead flow cytometry | binding response (% of control), % at 10 µM | actives lie on both sides | Guanine nucleotide-binding protein G(o) subunit alpha (Homo sapiens), P09471 | 220,000 tested, 0.33% active; in the data active = binding response below about 49% or above about 150%; inactive = in between;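 also: fluorescent Galphao activated with aluminum fluoride binding bead-coupled RGS4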
Target sequence (P09471 whole entry, looked up): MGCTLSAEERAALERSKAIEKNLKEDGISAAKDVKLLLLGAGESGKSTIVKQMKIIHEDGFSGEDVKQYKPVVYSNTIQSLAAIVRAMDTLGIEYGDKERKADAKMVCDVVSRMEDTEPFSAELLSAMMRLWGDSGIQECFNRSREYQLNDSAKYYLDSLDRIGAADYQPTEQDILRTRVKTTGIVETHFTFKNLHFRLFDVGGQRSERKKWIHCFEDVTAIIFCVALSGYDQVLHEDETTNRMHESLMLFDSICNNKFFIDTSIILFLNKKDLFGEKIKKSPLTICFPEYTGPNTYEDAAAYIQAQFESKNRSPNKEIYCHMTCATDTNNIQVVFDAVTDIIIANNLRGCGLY
GSH bead fluor: compound fluorescence on glutathione beads, profiling panel, artefact control, biophysical, 488/530 nm, flow cytometry. GSH beads flow cytometry, compound fluorescence 488/530 nm; stronger effect = higher value. fluorescence (KMESF) at 10 µM. 190,000 tested, 0.25% active. AID 1776, 2009; in the data active = fluorescence above about 89;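 also: glutathione beads carrying GST-tagged Bcl family fusion proteins plus one bare bead set; values are compound well signal with DMSO vehicle wells as background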
RGS8-Gao: RGS8-Galphao binding modulators, primary screen, biochemical, multiplexed bead flow cytometry; Guanine nucleotide-binding protein G(o) subunit alpha (Homo sapiens), P09471; actives lie on both sides; response (percent of control binding), % at 10 µM; 220,000 tested, 0.34% active; AID 1423, 2008; in the data active = response below about 60% or above about 140%; inactive = in between;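 also: Galphao activated as the GDP aluminium fluoride complex binding bead-coupled RGS8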
RGS16-Gao HTS: modulators of RGS16 binding to Galphao, primary screen, biochemical, human proteins, multiplexed bead flow cytometry; Regulator of G-protein signaling 16 (Homo sapiens) + Guanine nucleotide-binding protein …; bead-based flow cytometry RGS16-Galphao binding, fluorescence; actives lie on both sides; binding response (% of control), % at 10 µM; 220,000 tested, 0.38% active; AID 1441, 2008;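 also: Galphao activated by GDP with aluminum fluoride before binding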
Avidin bead fluor: green autofluorescence of compounds with avidin beads – biophysical, 488/530 nm, flow cytometry, artefact control, profiling panel | fluorescence (KMESF) at 10 µM | compound fluorescence 488/530 nm; stronger effect = higher value | 220,000 tested, 0.38% active; in the data active = fluorescence above about 47
RGS7-Gao reg: RGS7-Galphao binding modulators, primary screen, biochemical, multiplexed bead flow cytometry; Guanine nucleotide-binding protein G(o) subunit alpha (Homo sapiens), P09471; actives lie on both sides; binding response (% of control), % at 10 µM; 220,000 tested, 0.35% active; AID 1439, 2008; in the data active = binding response below about 49% or above about 150%; inconclusive = no clear call, values can overlap the other calls; inactive = in between;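 also: fluorescent Galphao held in activated GDP-AlF4 state binding bead-coupled RGS7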
RGS-Gao: modulators of RGS–Galpha-o binding, primary screen, biochemical, multiplexed beads, flow cytometry, RGS4/7/8/16/19. shares compounds with RGS16-Gao HTS. 1,600 tested, 99% active. multiplexed bead flow cytometry. RGS4–Galpha-o binding response, % at 10 µM;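 also: fluorescently labeled Galpha-o bound to GDP with aluminium fluoride binding biotinylated RGS beads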
Avidin counter: disruption of biotin probe capture by avidin, counter-screen for RGS protein interaction modulators, biochemical, flow cytometry, bead-based; shares compounds with RGS16-Gao HTS; streptavidin beads, fluorescein-biotin binding; inhibition, % at 10 µM; 1,700 tested, under 10 active; AID 1783, 2009;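 active = inhibition above 50%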;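 also: median green fluorescence of gated singlet beads compared with DMSO control wells; 0% = DMSO wells and 100% = complete loss of bead fluorescence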
RGS8-Gao single: RGS8-Galphao binding modulators, confirmation, biochemical, multiplexed bead flow cytometry, single concentration; shares compounds with RGS16-Gao HTS; bead-based flow cytometry RGS8-Galphao binding, fluorescence; actives lie on both sides; binding response (% of control), % at 10 µM; 1,700 tested, 3% active; in the data active = binding response below about 72% or above about 130%; inactive = in between;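 also: Galphao activated as GDP AlF4 complex before binding bead RGS8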
RGS7-Gao confirm: RGS7-Galphao binding modulators, confirmation, biochemical, multiplexed bead flow cytometry, single concentration; shares compounds with RGS16-Gao HTS; bead-based flow cytometry RGS7-Galphao binding; actives lie on both sides; response (percent of control binding), % at 10 µM; 1,700 tested, 7.8% active; AID 1837, 2009; in the data active = response below about 75% or above about 130%; inactive = in between;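 also: fluorescent Galphao activated with GDP and aluminum fluoride binding bead-coupled RGS7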
RGS16-Gao single: modulators of RGS16-Galphao protein binding, confirmation, biochemical, single concentration, multiplexed bead flow cytometry; 1,700 tested, 4% active; response (% of control binding), % at 10 µM; bead-based flow cytometry; actives lie on both sides; AID 1838, 2009; shares compounds with RGS16-Gao HTS; in the data active = response below about 74% or above about 130%; inactive = in between;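 also: Galphao activated as the GDP aluminium fluoride complex binding bead-coupled RGS16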
RGS4-Gao single: modulators of RGS4-Galphao protein binding, confirmation, biochemical, single concentration, multiplexed bead flow cytometry; actives lie on both sides; shares compounds with RGS16-Gao HTS; binding response (% of control), % at 10 µM; 1,700 tested, 4% active; in the data active = binding response below about 74% or above about 130%; inactive = in between
RGS19-Gao single: regulators of RGS19-Galphao binding, confirmation, biochemical, single point, multiplexed bead flow cytometry. 1,700 tested, 5% active. bead-based flow cytometry RGS19-Galphao binding; actives lie on both sides. AID 1841, 2009. response (percent of control binding), % at 10 µM. shares compounds with RGS16-Gao HTS; in the data active = response below about 50% or above about 160%; inactive = in between;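 also: 100% = no compound control and 0% = blank background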
Target sequence (P09471 whole entry, looked up): as above
Target sequence (P49795 whole entry, looked up): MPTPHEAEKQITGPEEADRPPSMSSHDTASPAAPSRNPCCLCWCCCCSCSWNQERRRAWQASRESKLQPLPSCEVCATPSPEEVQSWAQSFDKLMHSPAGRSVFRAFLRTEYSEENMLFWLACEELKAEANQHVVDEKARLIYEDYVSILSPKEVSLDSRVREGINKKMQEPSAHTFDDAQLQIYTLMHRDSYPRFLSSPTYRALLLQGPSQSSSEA
Numbers without * were called inactive; i = inactive; ? = inconclusive; nt = not tested or not shown; [ ] = remark or other dose. Unless noted, no rule for the calls is given here.

SMILES | RGS4-Gao reg | GSH bead fluor | RGS8-Gao | RGS16-Gao HTS | Avidin bead fluor | RGS7-Gao reg | RGS-Gao | Avidin counter | RGS8-Gao single | RGS7-Gao confirm | RGS16-Gao single | RGS4-Gao single | RGS19-Gao single
Nc1n[nH]c(N)c1N=Nc1ccccc1 | 102 | 23 | 100 | 108 | 11 | 99 | nt | nt | nt | nt | nt | nt | nt
CCN(c1ccc(N=Cc2c(O)n(Cc3ccc(OC)cc3)c(=O)c3ccccc23)cc1)C(C)C | 124 | 155* | 103 | 120 | 19 | 163*[activator] | 124* | 2 | 116 | 309*[activator] | 194*[activator] | 221*[activator] | 473*[activator]
COC(=O)c1cc(C(=O)Nc2ccc(C)cn2)cc([N+](=O)[O-])c1 | nt | 17 | nt | nt | nt | nt | nt | 1 | 101 | 75* | 90 | 88 | 51
Cc1ccc(-n2nc(C)c3onc(C)c3c2=O)cc1 | 98 | nt | 100 | 98 | 6 | ? | nt | nt | nt | nt | nt | nt | nt
COc1ccc(C2=C(CC(=O)O)C(=O)CC2)cc1 | 105 | 9 | 111 | 139 | 10 | 108 | nt | nt | nt | nt | nt | nt | nt
S=C(Nc1ccc2c(c1)OCO2)Nc1ccc2c(c1)OCO2 | 142 | 22 | 141*[activator] | 146 | 10 | 159*[activator] | 142* | 0 | 100 | 103 | 99 | 102 | 92
Cc1ccc(NC(=S)N(Cc2ccccc2)C(C)C)cc1 | 27* | nt | 67 | 37 | 1 | ? | nt | 0 | 104 | 106 | 105 | 106 | 109
CCN1CC(CN(C)Cc2cn(-c3cccc(C)c3)nc2-c2cccc(F)c2)CC1=O (stereo unspecified) | 79 | 15 | 88 | 68 | 6 | 97 | nt | nt | nt | nt | nt | nt | nt
CN(C)c1ccc(/C=C2/NC(=O)NC2=O)cc1 | 549*[activator] | 17 | 145*[activator] | i | 113* | 354*[activator] | nt | 1 | 102 | 103 | 105 | 102 | 104
Fc1ccc(CSc2ccc3nnc(-c4cccnc4)n3n2)cc1 | 88 | 9 | 94 | 95 | 11 | 91 | nt | nt | nt | nt | nt | nt | nt
Cc1cccc(OC(C)C(=O)N(Cc2cccs2)C2CCS(=O)(=O)C2)c1C (stereo unspecified) | 69 | 11 | 75 | -16* | 9 | 78 | 69* | 0 | 100 | 96 | 97 | 100 | 100
COc1ccc(-c2noc(CCC(=O)O)n2)cc1 | 95 | 23 | 96 | 94 | 11 | 95 | nt | nt | nt | nt | nt | nt | nt
CCCC(N)CCCCCC(=O)O (stereo unspecified) | 129 | 25 | 123 | 333*[activator] | 14 | 120 | 129* | -2 | 99 | 98 | 98 | 101 | 93
N=c1c2c(-c3ccccc3)c(-c3ccccc3)n(Cc3ccco3)c2ncn1Cc1ccccc1 | 97 | 12 | 90 | 94 | 14 | 98 | nt | nt | nt | nt | nt | nt | nt
O=c1c2ccccc2sn1-c1nccs1 | 98 | 9 | 75 | 78 | 16 | 101 | nt | nt | nt | nt | nt | nt | nt
CC1(C)N([O-])c2cc([N+](=O)[O-])ccc2[N+]1=O | 84 | nt | 29* | -9.3* | 0 | ? | 84* | nt | nt | nt | nt | nt | nt
O=c1[nH]c(N2CCCCC2)nc2ncn(Cc3ccccc3)c12 | 112 | nt | 107 | 110 | 5 | ? | nt | nt | nt | nt | nt | nt | nt
COC(=O)c1sccc1NC(=O)c1cc(C)on1 | 99 | 44 | 110 | nt | nt | 96 | nt | -1 | 100 | 103 | 102 | 100 | 112
Cc1onc(-c2ccccc2Cl)c1C(=O)N1CCCc2ccccc21 | 100 | 30 | 101 | 100 | 10 | 99 | nt | nt | nt | nt | nt | nt | nt
CCOC(=O)c1ccc(S(=O)(=O)Nc2cc(C(=O)O)ccc2Cl)cc1 | 103 | 13 | 102 | 97 | 11 | ? | nt | nt | nt | nt | nt | nt | nt
N#Cc1c(N)nc(Sc2ccc(Cl)cc2)c(C#N)c1-c1ccccc1Cl | 105 | nt | 103 | 106 | 7 | ? | nt | nt | nt | nt | nt | nt | nt
Nc1nc(-c2ccc(Cl)cc2)cc(C(F)(F)F)n1 | 126 | 8 | 142*[activator] | 280 | 7 | 118 | 126* | -2 | 102 | 151*[activator] | 111 | 126*[activator] | 128
O=C(Cc1ccc(Cl)cc1)Oc1cccc2cccnc12 | 79 | 24 | 66 | 22* | 6 | 82 | 79* | 0 | 98 | 96 | 97 | 99 | 84
C/C(CC(=O)Nc1ccccn1)=N\NC(=O)c1ccc2ccccc2c1 | 107 | 5 | 122 | 211*[activator] | 14 | 105 | 107* | 1 | 95 | 89 | 92 | 91 | 96
COc1cccc(/C=C/C(=O)NCc2cn3cc(Cl)ccc3n2)c1OC | 92 | 65 | 96 | 99 | 12 | 90 | nt | nt | nt | nt | nt | nt | nt
